Results: PubChem BioAssay (NCI)
This is part of a sample that, as a whole, favours compounds with a hit. Of some 83,000 tested, about 20% had one in any assay.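 Results are percent growth after 48 hours of single-concentration exposure. 100 means growth as in untreated cells, lower positive values show inhibition; negative values down to -100 show cell death.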 A number with no mark means an inactive call. Calls of active or inactive are those of the source. The calls were made as follows: active = growth percent below 10; inactive = the rest.

Key:
Assay in all cases: NCI-60 one-dose screen, 48 h (100 = growth as untreated, 0 = no growth, -100 = all killed)
NCI-H23 lung = details: 10 µM unless noted
NCI-H226 lung = details: 10 µM unless noted
NCI-H322M lung = details: 10 µM unless noted
NCI-H460 lung = details: 10 µM unless noted
HOP-92 NSCLC = details: 10 µM
NCI-H522 lung = details: 10 µM
A549/ATCC NSCLC = details: 10 µM unless noted
786-0 renal = details: 10 µM unless noted
DU-145 prostate = details: 10 µM unless noted
K-562 leukemia = details: 10 µM unless noted
MALME-3M melanoma = details: 10 µM unless noted
MDA-MB-231 breast = details: 10 µM unless noted
RXF 393 renal = details: 10 µM unless noted
SF-268 CNS = details: 10 µM unless noted
SF-295 CNS = details: 10 µM unless noted
SF-539 CNS = details: 10 µM unless noted
UACC-257 melanoma = details: 10 µM unless noted
COLO 205 colon = details: 10 µM unless noted
M14 melanoma = details: 10 µM unless noted

Compound	growth (NCI-H23 lung)	growth (NCI-H226 lung)	growth (NCI-H322M lung) [%]	growth (NCI-H460 lung)	growth (HOP-92 NSCLC)	growth (NCI-H522 lung)	growth (A549/ATCC NSCLC) [%]	growth (786-0 renal) [%]	growth (DU-145 prostate)	growth (K-562 leukemia)	growth (MALME-3M melanoma)	growth (MDA-MB-231 breast)	growth (RXF 393 renal)	growth (SF-268 CNS) [%]	growth (SF-295 CNS) [%]	growth (SF-539 CNS)	growth (UACC-257 melanoma) [%]	growth (COLO 205 colon)	growth (M14 melanoma)
COc1cc2ncnc(Nc3ccc4c(cnn4C(=O)Nc4ccccc4)c3)c2cc1OC	100%	103%	81.1	103%	82.8%	89.4%	72.9	81.5	89.3%	58.3%	85.6%	112%	87.3%	97.2	100	86.1%	94.9	–	–
O=c1oc2ccc3ccccc3c2cc1-c1ccnc2[nH]c(=S)[nH]c(=O)c12	94.7%	94.5%	92.9	103%	88.3%	88%	97	97.5	106%	93.4%	–	87.4%	118%	98.7	101	103%	98.9	111%	105%
C[C@@H](c1ccc2c(c1)[nH]c1ccc(Cl)cc12)c1nc2ccccc2[nH]1	91.2%	95.3%	87.3	101%	120%	78.7%	104	103	103%	82%	–	88.1%	105%	87.3	93.5	98.7%	106	123%	111%
COc1ccc(/C=C(/C(=O)N2CCN(c3ccc(C)cc3)CC2)c2cc(OC)c(OC)c(OC)c2)cc1N	38.1%	98.3%	43.7	5.51% (active)	17.6%	-12.8% (active)	23.1	18.5	5.56% (active)	11.2%	–	33.6%	55.2%	25.6	15.4	-4.4% (active)	73.8	-43.9% (active)	3.96% (active)
COc1cc2ncnc(-n3ncc4cc(NC(=O)Nc5ccccc5)ccc43)c2cc1OC	3.14% (active)	-13.9% (active)	30.9	26.8%	-20.3% (active)	19.9%	24.1	28	10.5%	39.1%	-13.8% (active)	-8.14% (active)	-84.3% (active)	21.7	26.9	0.968% (active)	28.7	–	6.8% (active)
COc1ccc2c(c1)/C(=C1/S/C(=N/c3nnc(C)s3)NC1=O)C(=O)N2Cc1ccc(Br)cc1	26.5%	54.7%	35.1	6.08% (active)	25.7%	29.6%	20.7	34	41.6%	34.8%	68.3%	53.4%	49.6%	36	15.4	42.7%	57.4	–	37%
COc1ccc(CN2C(=O)/C(=C\C(=O)c3ccc(OCCN4CCCCC4)cc3)c3ccccc32)cc1	74.5%	89.6%	91.4	94.7%	39%	26%	96.4	37.4	66%	2.32% (active)	–	84.8%	61.7%	82.7	91.5	86.4%	99	76.7%	72.1%
COc1ccc(CN2C(=O)/C(=C\C(=O)c3ccc(OCCN4CCCC4)cc3)c3ccccc32)cc1	83.8%	87.8%	97.6	94.4%	54.4%	31.9%	97.2	85.7	71.9%	-25.9% (active)	–	93%	65.2%	84.3	93.9	86.6%	105	83.9%	79.6%
COc1ccc2oc(=O)cc(CN3C(=O)S/C(=C\c4ccc(Cl)cc4)C3=O)c2c1	90.9%	92.3%	104	102%	86.5%	79.6%	97.9	93.1	96.5%	64.1%	–	108%	116%	92.2	92	99.6%	103	136%	96.2%
CC1(c2ccc(Br)cc2)NC(=O)NC1=O (stereo not drawn)	105%	110%	103	104%	89.6%	102%	93.3	96	111%	–	113%	105%	112%	98.4	110	100%	98.4	113%	103%
COc1ccc(-c2nc(SCC(C)C)nc(Nc3ccccc3)c2C#N)cc1	86.3%	83%	70.8	18.7%	88%	88.3%	48	51.9	100%	82.1%	96%	93.5%	98.8%	87.9	77.1	70.5%	83.8	–	95.8%
CCOC(=O)C1=NN(c2ccccc2)C2=NC(=O)/C(=C\c3cn(-c4ccccc4)nc3-c3cc4ccccc4o3)C(=O)N12	95.4%	84.7%	89.6	97%	63.5%	89.5%	96.8	99.9	109%	74.9%	–	78.7%	124%	105	108	114%	102	109%	101%
CC1=NN(c2cccc(Cl)c2)C(=O)/C1=C\c1cn(-c2nc(N3CCOCC3)nc(N3CCOCC3)n2)c2ccccc12	100%	99.8%	91.9	112%	90.6%	88.9%	99.2	102	106%	114%	104%	112%	115%	95.4	105	109%	106	–	103%
COc1cc(OC)c(NC(=O)n2ncc3cc(Nc4ncnc5ccccc45)ccc32)cc1Cl	97.5%	104%	14.1	108%	87.3%	72.1%	80.3	73.1	56.9%	99.4%	110%	97.2%	88.4%	87.4	98.7	99.5%	118	–	–
COc1ccc(C(=O)CN2C(=O)NC(c3ccccc3)(c3ccccc3)C2=O)cc1	103%	93.2%	110	102%	71.5%	96.5%	103	109	116%	–	108%	106%	105%	101	98.8	92.9%	98.7	115%	103%
O=S(=O)(O)c1ccc2c(c1)Sc1cc(S(=O)(=O)O)ccc1O2	109%	118%	118	118%	98.5%	107%	99.5	108	116%	100%	–	101%	116%	112	103	117%	108	111%	107%
COc1ccc(Cn2cc3c(c2-c2ccc(OC)cc2)CCc2cnoc2-3)cc1	6.98% (active)	9.5% (active)	43.5	0.836% (active)	55.2%	11.1%	22	30.3	10.5%	14.7%	–	8.41% (active)	-1.78% (active)	30.5	–	-28% (active)	65.2	-32.4% (active)	1.32% (active)
